Compound activity from PubChem.
Measles CPE = protection of cells from measles virus | Measles virus-infected cells, CPE protection, absorbance | protection (pct of control), % at 4 µM | 1.5% of 140,000 active; in the data active means protection mostly above about 24%, no sharp cut-off; inactive means mostly below about 26%
CYP2C19 inh = human CYP2C19 inhibition; CYP2C19 Supersomes, luciferin-H EGE luminescence, 30 min; 21% of 96,000 active; inhibition, % at 5 µM;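 active means CYP2C19 inhibition above a set limit at 5 µM in the primary screen, cut at about 50% in these data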;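 further: plate controls were negative control wells for no effect and 2.5 mM tranylcypromine positive control for full effect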
CYP2C9 inhib = inhibitors of human CYP2C9 | P11712 | inhibition, % at 5 µM | CYP2C9 Supersomes, luciferin-H conversion, luminescence | AID 777 | 20% of 96,000 active;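 active means blocking of liver enzyme CYP2C9 beyond about 50% at 5 µM, limit read from the data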
Target sequence (P11712 whole entry, looked up): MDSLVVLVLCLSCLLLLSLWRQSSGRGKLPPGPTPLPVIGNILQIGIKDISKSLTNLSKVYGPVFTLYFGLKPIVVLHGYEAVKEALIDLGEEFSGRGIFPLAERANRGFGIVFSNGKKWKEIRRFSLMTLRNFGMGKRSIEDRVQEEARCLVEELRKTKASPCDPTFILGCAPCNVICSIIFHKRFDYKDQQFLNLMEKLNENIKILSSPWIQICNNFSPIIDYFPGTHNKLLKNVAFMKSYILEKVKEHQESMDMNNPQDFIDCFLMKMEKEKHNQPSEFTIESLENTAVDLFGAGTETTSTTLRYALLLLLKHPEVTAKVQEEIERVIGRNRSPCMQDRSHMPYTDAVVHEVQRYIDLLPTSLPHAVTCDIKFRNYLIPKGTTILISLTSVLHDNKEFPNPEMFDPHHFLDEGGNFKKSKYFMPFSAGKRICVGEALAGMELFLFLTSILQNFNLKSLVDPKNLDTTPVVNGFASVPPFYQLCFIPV
CYP2C9 act = activators of human CYP2C9; P11712; recombinant CYP2C9, luciferin-H conversion, luminescence; active compounds read high; factor 1 = untreated enzyme, 0 = blocked; activation factor at 5 µM; 1.4% of 96,000 active; AID 1024;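 active means activation factor of 2 or more for CYP2C9 at a 5 µM dose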;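 further: 0 = sulfaphenazole-blocked wells and 1 = vehicle-only wells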
CYP2C19 activ = increases human CYP2C19 enzyme activity; AID 1025; activation factor at 5 µM; recombinant CYP2C19, luciferin-H EGE luminescence; active compounds read high; 0 = fully inhibited enzyme, 1 = untreated enzyme; P33261; 96,000 tested, under 10 active;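 active means activation factor of at least 2 at 5 µM in the primary screen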;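 further: 0 = wells with 2.5 mM tranylcypromine and 1 = vehicle-only wells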
* marks the source's active call; other numbers are inactive results; nt = not tested or not shown. In the library only some 22% were active in any assay of this set; here they are far more common.

SMILES	Measles CPE	CYP2C19 inh	CYP2C9 inhib	CYP2C9 act	CYP2C19 activ
Cc1ccc2cc(CN(Cc3ccco3)C(=O)c3cccs3)c(=O)[nH]c2c1	8.1	35.7	30.9	0.7	0.6
COc1cc(NC(=O)C2CCCN(c3ncccn3)C2)cc(OC)c1 (configuration not stated)	12.9	nt	nt	nt	nt
Cc1ccnc(SCc2cc(=O)c(OC(=O)c3ccc(Cl)c([N+](=O)[O-])c3)co2)n1	9.0	nt	nt	nt	nt
O=C(CSc1ccc2c(c1)OCCO2)Nc1ccc(Cl)cn1	5.1	71.0*	26.4	0.7	0.3
c1ccc(CSc2nnc(-c3sccc3-n3cccc3)o2)cc1	4.3	38.1	-9.4	1.1	0.6
Cc1ccc(C)c2c1[nH]c1ccccc12	10.9	86.2*	2.6	1	0.1
O=c1c2ccccc2c(-c2ccccc2)nn1Cc1c(Cl)cccc1Cl	5.5	3.3	21.5	0.8	1
CCc1cccc(CC)c1NC(=O)Cn1c(-c2ccccc2Cl)nc2ccccc21	0.7	nt	nt	nt	nt
Cc1c(Br)c([N+](=O)[O-])nn1CC(=O)NCc1cccs1	4.1	22.7	-8.9	1.1	0.8
CC1(CCc2ccccc2)NC(=S)N(c2ccccc2)N1 (configuration not stated)	4.8	nt	nt	nt	nt
O=C(CSc1nnc(NC(=O)c2ccco2)s1)NC1CCCCC1	4.3	-6.2	5.2	0.9	1.1
CCOC(=O)c1c(C)[nH]c(C(=O)OCC(=O)Nc2cc(C)ccc2OC)c1C	4.6	6.3	32.7	0.7	0.9
CC1CCN(Cc2ccc(NC(=O)C3CCN(c4nnc(-n5cccc5)s4)CC3)cc2)CC1	1.1	56.0*	46.1	0.5	0.4
CCN(CC)c1ncccc1C(=O)NCc1cccs1	20.1	98.8*	64.7*	0.4	0
CCN(CC)C(=O)COc1ccc(Br)cc1Cl	5.8	81.7*	25.7	0.7	0.2
COc1ccc(C)cc1NC(=O)c1ccc(S(=O)(=O)N2CCOCC2)cc1	12.1	4.8	-264.4	3.6*	1
COC(=O)c1cc(NC(=O)CC2SC(=Nc3ccccc3)N(CCc3c[nH]c4ccccc34)C2=O)cc(C(=O)OC)c1 (configuration not stated)	17.2	4.9	80.6*	0.2	1
CCOC(=O)c1c(C)c(C(=O)Nc2cc(OC)ccc2OC)c(C)n1CC	4.2	60.6*	-26.1	1.3	0.4
COc1ccc(S(=O)(=O)NCCSC(C)(C)C)cc1	22.2	95.9*	15.6	0.8	0
COc1ccc(CCNC(=O)c2ccc3nc(-c4ccco4)c(-c4ccco4)nc3c2)cc1OC	5.4	19.6	33.9	0.7	0.8
C=CCn1c(COc2ccccc2F)nnc1SCCN1C(=O)c2ccccc2C1=O	2.0	nt	nt	nt	nt
CCOC(=O)c1oc2cccc(OC(C)=O)c2c1C	16.0	76.0*	-22.7	1.2	0.2
O=C(OCC1COc2ccccc2O1)c1c(F)cccc1F (configuration not stated)	3.6	96.9*	83.7*	0.2	0
Cc1cc(C)n2ncc(C(=O)NCc3cccnc3)c2n1	8.0	8.6	2.9	1	0.9
CCn1c(SCC(=O)Nc2cc(C)on2)nc2c(c1=O)SC(C)C2 (configuration not stated)	12.6	15.5	62.3*	0.4	0.8
SMILES	Measles CPE	CYP2C19 inh	CYP2C9 inhib	CYP2C9 act	CYP2C19 activ
O=C(Nc1cccc(-c2nnc(-c3ccccc3)o2)c1)c1ccc(Br)o1	9.5	33.4	69.2*	0.3	0.7
CC1CCN(C(=O)CN2C(=O)c3ccccc3S2(=O)=O)CC1	14.6	15.1	8.8	0.9	0.8
CCOc1ccc(NC(=O)CCNS(=O)(=O)c2ccc(Br)s2)cc1	4.5	7.0	-41.2	1.4	0.9
COc1ccccc1/C=C(/CC(=O)NCc1ccc2c(c1)OCO2)c1nc2ccccc2s1	19.8	nt	nt	nt	nt
O=C(CCSc1nc(-c2ccco2)cc(C(F)(F)F)n1)NCc1ccccn1	7.9	78.1*	68.8*	0.3	0.2
CC(C)OCCCN1CN(S(=O)(=O)c2ccccc2)c2nc3ccccc3nc21	18.0	85.2*	97.5*	0	0.1
CCOc1ccc(/C=N/O)cc1	20.2	55.4*	14.4	0.9	0.4
COc1ccc(Cl)cc1N(CC(=O)Nc1cccc(SC)c1)S(C)(=O)=O	4.2	90.6*	71.5*	0.3	0.1
Cc1ccc2c(c1)c1c(n2CC(O)Cn2ccnc2C)C(=O)CCC1 (configuration not stated)	2.4	nt	nt	nt	nt
Cc1cc(F)ccc1S(=O)(=O)Nc1c(C)n(C)n(-c2ccccc2)c1=O	8.4	90.9*	50.4*	0.5	0.1
Cc1ccnc(NC(=O)CSc2cc(=O)n(C)c3ccccc23)c1	4.2	-127.2	-208.9	3.1*	2.3*
Cc1ccc(C(=O)N/N=C\c2cc3c(cc2Br)OCO3)s1	15.6	nt	nt	nt	nt
COc1ccc(OC)c(-c2cc(C(F)(F)F)c3c(n2)sc2c(O)cc(=O)[nH]c23)c1	6.2	nt	nt	nt	nt
CCOc1cc(C=C2C(=O)c3ccccc3C2=O)ccc1OCC(=O)Nc1ccc(C)cc1	5.8	nt	nt	nt	nt
Cc1ccc2cc(C#N)c(SCc3nnc(-c4ccccc4[N+](=O)[O-])o3)nc2c1	6.5	nt	nt	nt	nt
O=C(c1ccc(Cl)cc1)c1nnc(-c2ccncc2)o1	3.9	78.3*	46.9	0.5	0.2
COCCn1c(SCC(=O)OCc2ccccc2)nc2c1c(=O)[nH]c(=O)n2C	nt	-8.9	-3.4	1	1.1
Cc1ccnc(SCCn2c(N3CC(C)CC(C)C3)nc3c2c(=O)n(C)c(=O)n3C)n1 (configuration not stated)	1.3	19.1	41.2	0.6	0.8
COc1cc2cc(CN(CCO)S(=O)(=O)c3ccccc3Cl)c(=O)[nH]c2cc1OC	19.7	12.1	55.3*	0.4	0.9
N#CC1=C2SCN(Cc3ccccc3)CN2C(=O)CC1c1ccccc1F (configuration not stated)	30.5	42.0	64.7*	0.4	0.6
Cc1noc(C)c1COC(=O)c1cccc(S(=O)(=O)N2c3ccccc3CC2C)c1 (configuration not stated)	16.1	58.6*	80.1*	0.2	0.4
CCOC(=O)CSc1nc(C)c(C(C)=O)cc1C#N	25.0	38.5	19.9	0.8	0.6
O=C(Nc1ccncc1)c1cncc(Br)c1	7.3	86.6*	29.9	0.7	0.1
N#CCC(CNc1ncc(C(F)(F)F)cc1Cl)OC(=O)c1cccc([N+](=O)[O-])c1 (configuration not stated)	7.7	96.5*	68.2*	0.3	0
Cc1ccc(-n2nnnc2SCc2nnc(-c3ccccc3Br)o2)cc1	1.5	-2.4	-20.6	1.2	1
Cc1cc(C)c(S(=O)(=O)N2CCN(CCO)CC2)c(C)c1	15.0	43.2	-129.1	2.3*	0.6
